Records with an inconclusive call do not appear. Values without a mark were called inactive. The source made the active and inactive calls. Calls follow the shape of the dose curve; as a rule, active = well fitted inhibition curve with a large enough effect; inconclusive = small, poorly fitted or top-dose-only effect; inactive = no such curve, though single readings can be large or run the other way.

This test deals with Rap guanine nucleotide exchange factor 3 (Homo sapiens) (UniProt O95398). Description: Counterscreen qHTS for antagonist of cAMP-regulated guanine nucleotide exchange factor 3 (EPAC1) (AID 1645888). Also: % of control where 0% means no effect. To be noted: Rap1B-BODIPY-GDP nucleotide exchange, fluorescence; series mostly up to 154 µM. The text has this: Assay Provider (PI): Xiaodong Cheng Ph.D. The University of Texas Medical Branch, […], TX MLPCN Grant: NS066510 In multi-cellular eukaryotic organisms, the effects of cAMP are transduced by two ubiquitously-expressed intracellular cAMP receptors, the classic protein kinase A/cAMP-dependent protein kinase (PKA/cAPK) and the more recently discovered exchange protein directly activated by cAMP/cAMP-regulated guanine nucleotide exchange factor (EPAC/cAMP-GEF). Both PKA and EPAC are ubiquitously expressed in all tissues, and an increase in intracellular cAMP levels will lead to the activation of both PKA and EPAC. Therefore, careful dissections of the individual role and relative contribution of EPAC and PKA within the overall cAMP signaling in various model systems are critical for further elucidating the mechanism of cAMP signaling. To date no EPAC-specific antagonists and agonist, as well as isoform-specific agonists have been reported, and developing EPAC-specific pharmacological probes to determine the physiological functions that EPAC play in the overall cAMP-mediated signaling remains a major challenge within the research field. Furthermore, identified regulators of EPAC may lead to new mechanism-based therapeutic strategies specifically targeting the EPAC / cAMP-signaling components as EPAC has been implicated to play important roles in major human pathological conditions such as diabetes, heart disease, and cancer. This qHTS will be used to screen the Molecular Libraries Small Molecule Repository (MLSMR) as a concentration-titration series using the NCGC unique quantitative screening (qHTS) platform to find activators for EPAC1. In addition, this assay will also be used as a counterscreen for the EPAC2 qHTS. This fluorescent based assay is developed and validated for EPAC1 that measures exchange using EPAC effector Rap1 complex with BODIPY-GDP, a GDP analog with a tethered fluorophores. Activators are identified by monitoring the change in fluorescence signal as the exchanged free BODIPY-GDP has a reduced fluorescence compared to Rap1-bound BODIPY-GDP. Increase in signal (activation) is the desired outcome for the EPAC1 agonist while no activity in this assay is desired for the EPAC2 agonist counterscreen. Reference: [1] de Rooij, J., Zwartkruis, F. J., Verheijen, M. H., Cool, R. H., Nijman, S. M., Wittinghofer, A., and Bos, J.L. (1998) Nature 396, 474-477. Kawasaki, H., Springett, G. M., Mochizuki, N., Toki, S., Nakaya, M., Matsuda, M., Housman, D. E., and Graybiel, A. M. (1998) Science 282, 2275-2279.
Sequence of Rap guanine nucleotide exchange factor 3 (Homo sapiens) (O95398 whole entry, looked up): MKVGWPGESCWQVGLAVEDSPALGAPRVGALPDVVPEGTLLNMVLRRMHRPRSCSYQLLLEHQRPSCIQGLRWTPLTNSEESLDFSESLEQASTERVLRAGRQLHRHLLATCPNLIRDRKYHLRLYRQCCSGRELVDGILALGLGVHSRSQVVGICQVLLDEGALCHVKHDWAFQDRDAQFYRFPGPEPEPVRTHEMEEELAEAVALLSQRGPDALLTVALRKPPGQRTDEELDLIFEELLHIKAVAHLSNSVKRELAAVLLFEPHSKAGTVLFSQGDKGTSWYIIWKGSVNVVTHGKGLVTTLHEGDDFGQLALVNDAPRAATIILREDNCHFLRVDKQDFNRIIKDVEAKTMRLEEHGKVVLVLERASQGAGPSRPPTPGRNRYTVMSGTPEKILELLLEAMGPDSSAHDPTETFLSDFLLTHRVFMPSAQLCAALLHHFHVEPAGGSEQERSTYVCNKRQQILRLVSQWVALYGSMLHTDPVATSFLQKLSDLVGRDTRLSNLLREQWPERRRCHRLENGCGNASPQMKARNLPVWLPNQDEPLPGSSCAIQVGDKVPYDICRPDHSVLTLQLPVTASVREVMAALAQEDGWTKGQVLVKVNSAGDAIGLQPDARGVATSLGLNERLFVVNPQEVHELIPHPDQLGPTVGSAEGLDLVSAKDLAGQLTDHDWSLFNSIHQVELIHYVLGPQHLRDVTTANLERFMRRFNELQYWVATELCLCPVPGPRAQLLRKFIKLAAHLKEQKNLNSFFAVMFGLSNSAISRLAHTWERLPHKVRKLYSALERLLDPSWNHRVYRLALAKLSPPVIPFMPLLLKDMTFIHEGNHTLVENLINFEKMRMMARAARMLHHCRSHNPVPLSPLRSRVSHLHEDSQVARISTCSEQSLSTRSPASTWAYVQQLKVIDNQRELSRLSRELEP
EPAC1 Counterscreen PROTOCOL TABLE SEQUENCE No. (e.g., 1, 2, 3, etc.); […] (e.g., Cells, Incubation, Reagent, etc.); VALUE and DESCRIPTION. 1. Reagent. 3 uL. [1x] 250 nM Rap1B-BODIPY-GDP, and 50 uM GDP. 2a. Compound. 23 nL. Control 6,572 uM cAMP (working concentration). 2b, 2c. Compound. 23 nL. Control activator and inhibitor; 234 - 30,000 uM cAMP and 16.4 - 10,000 uM. 2d. Compound. 46 nL. MLSMR follow-up library; 0.64 - 10,000 uM. 3. Time. 15 sec, 1000rpm. Centrifuge. 4. Time. 5 min. Incubation at room temperature. 5. Detector. Fluorescence. (Read 1), Ex/Em = 480 nm / 540 nm. 6. Time. 30 min. Incubation at room temperature. 7. Detector. Fluorescence. (Read 2), Ex/Em = 480 nm/ 540 nm. 8. Reagent. 1uL. Dispense either [4x] 10 uM cAMP or buffer. 9. Time. 15 sec, 1000 rpm. Centrifuge. 10. Time. 5 min. Incubation at room temperature. 11. Detector. Fluorescence. (Read 3), Ex/Em = 480 nm / 540 nm. 12. Time. 30 min. Incubation at room temperature. 13. Detector. Fluorescence. (Read 4), Ex/Em = 480 nm / 540 nm. NOTES (numbers refer to Sequence numbers above; values are from representative experiments) 1. Medium-binding black solid-bottom Greiner plates (789176-F). Dispense 3 uL of [1x] 250 nM Rap1B-BODIPY-GDP, and 50 uM GDP into columns 1 to 48. 2a. Control compound cAMP (6,572 uM, column 3, rows 1 to 32) single pin-transferred for a [final] of 50 uM. 2b. […]
A general note: The purpose of a counterscreen is to sort out artefacts and off-target activity.
In the case of `O=C(Nc1ccccc1C(=O)OCc1cc(=O)n2c3c(sc2n1)CCCC3)c1ccc(F)cc1`, the compound was called inactive. `O=C(O)c1ccccc1-c1c2cc(I)c(=O)c(I)c-2oc2c(I)c(O)c(I)cc12`: the activity change, negative = inhibition is 212% [at 30.8 µM]. As to `O=C(O)CCc1ccc(-c2ccc(Cl)cc2)n1-c1cccc(C(F)(F)F)c1`, the call was inactive. Regarding `N#C/C(=C\c1ccc(-c2ccc(Cl)c(C(=O)O)c2)o1)c1nc2ccccc2[nH]1`, the result was inactive. The same measure, in the same setting: the value for `CCOC(=O)c1ccc(NC(=O)CSc2nc(-c3ccc(OC)cc3)cc(C(F)(F)F)c2C#N)cc1` was “inactive”. On to `COc1ccc(NS(=O)(=O)c2ccc3c(c2)[C@H]2C=CC[C@H]2[C@@H](c2ccc(C(=O)O)cc2)N3)cc1`, for which the compound was called inactive.

With `CCCCCCc1cc2cc(-c3cn4c(n3)sc3cc(OC)ccc34)c(=O)oc2cc1O`, the compound was classed as inactive. For the compound `CCCCCCc1cc2cc(-c3nnc(-c4cccc(Cl)c4)o3)c(=O)oc2cc1O`, the compound was called inactive. Same read-out and setting: with `COC(=O)CCC(=O)OC1(C)C(=O)C=C2C=C(C3CC3)N(CCCOC(C)C)C=C2C1=O` (stereo unspecified) the entry was “inactive”; with `O=C(O)c1c(-c2ccccc2)oc2ccc(OCc3ccc(Cl)c(Cl)c3)cc12`, “inactive”.

In the case of `CCCCC1=CC2=CC(=O)C(C)(OC(=O)CCc3ccccc3)C(=O)C2=CO1` (stereo unspecified), the activity change, negative = inhibition is 1.91% [at 30.8 µM].
